# Source: article PMC7862700, “An all-to-all approach to the identification of sequence-specific readers for epigenetic DNA modifications on cytosine”
# Assays:
# Experiment in all cases: DAPPL (digital affinity profiling via proximity ligation, sequencing); 10 mM Tris-HCl pH 7.5, 50 mM NaCl, 1 mM DTT, 4% glycerol, room temperature, 30 min; GST-TFs on glutathione beads, 16-mer random dsDNA library, 0.1% formaldehyde crosslink after washing; high values mean tight binding
# FLI1 = target: T1, FLI1 (Homo sapiens, UniProt Q01543 1-452); details: protein: recombinant; tags: N-terminal GST; dsDNA, one strand shown
# T1 sequence: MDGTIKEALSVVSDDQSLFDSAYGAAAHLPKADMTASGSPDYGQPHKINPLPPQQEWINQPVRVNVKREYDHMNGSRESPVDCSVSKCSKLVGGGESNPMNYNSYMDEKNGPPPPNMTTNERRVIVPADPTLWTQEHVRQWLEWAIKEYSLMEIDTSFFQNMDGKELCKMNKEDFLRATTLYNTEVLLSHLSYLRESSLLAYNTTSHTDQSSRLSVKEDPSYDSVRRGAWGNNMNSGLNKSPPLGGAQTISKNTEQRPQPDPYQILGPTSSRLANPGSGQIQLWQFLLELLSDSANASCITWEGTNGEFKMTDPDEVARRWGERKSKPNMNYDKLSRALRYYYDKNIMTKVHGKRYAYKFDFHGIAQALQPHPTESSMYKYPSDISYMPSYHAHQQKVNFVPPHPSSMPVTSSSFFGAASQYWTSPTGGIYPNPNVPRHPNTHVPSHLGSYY
# Procedure, shortened: (§1)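 GST fusions of human transcription factors were expressed in yeast and captured with glutathione beads. Once given DNA barcodes and pooled alongside a tag-only sample, they were incubated for 30 min at room temperature with 200 nmole of a random double-stranded 16-mer DNA library in Tris/NaCl/DTT/glycerol buffer, then washed, crosslinked (0.1% formaldehyde), proximity-ligated, PCR-amplified and sequenced on an Illumina NextSeq500. The binding signal of each hexamer is its read frequency for a factor divided by its frequency for the tag-only sample.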
# ELK1 = target: T2, ELK1 (Homo sapiens, UniProt P19419 1-428); details: protein: recombinant; tags: N-terminal GST; dsDNA, one strand shown
# T2 sequence: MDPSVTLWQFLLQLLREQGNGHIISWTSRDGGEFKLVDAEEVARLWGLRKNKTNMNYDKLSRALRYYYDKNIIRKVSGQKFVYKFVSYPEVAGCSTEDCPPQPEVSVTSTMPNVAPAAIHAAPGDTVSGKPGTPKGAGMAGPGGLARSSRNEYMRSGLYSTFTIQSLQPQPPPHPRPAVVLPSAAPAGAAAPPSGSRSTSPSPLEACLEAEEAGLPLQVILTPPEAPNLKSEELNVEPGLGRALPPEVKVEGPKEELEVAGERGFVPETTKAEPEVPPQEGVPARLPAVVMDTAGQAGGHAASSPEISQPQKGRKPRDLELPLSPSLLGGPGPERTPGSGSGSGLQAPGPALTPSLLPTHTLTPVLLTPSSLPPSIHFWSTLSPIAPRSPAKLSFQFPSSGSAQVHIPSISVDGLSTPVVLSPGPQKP
# Procedure, shortened: as §1
# GABPA = target: T3, GABPA (Homo sapiens, UniProt Q06546 1-454); details: protein: recombinant; tags: N-terminal GST; dsDNA, one strand shown
# T3 sequence: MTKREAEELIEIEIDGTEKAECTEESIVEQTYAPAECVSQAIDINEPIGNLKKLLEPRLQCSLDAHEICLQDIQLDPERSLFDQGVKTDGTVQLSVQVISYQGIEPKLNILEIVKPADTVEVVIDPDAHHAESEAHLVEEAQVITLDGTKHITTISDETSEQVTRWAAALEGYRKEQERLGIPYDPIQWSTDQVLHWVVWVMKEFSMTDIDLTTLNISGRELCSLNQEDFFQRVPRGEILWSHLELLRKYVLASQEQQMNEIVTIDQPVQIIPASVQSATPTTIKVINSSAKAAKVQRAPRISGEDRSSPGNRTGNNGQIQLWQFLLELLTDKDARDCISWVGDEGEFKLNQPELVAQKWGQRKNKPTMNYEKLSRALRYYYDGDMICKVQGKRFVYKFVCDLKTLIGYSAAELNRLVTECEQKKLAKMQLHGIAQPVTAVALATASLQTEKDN
# Procedure, shortened: as §1
# ERG = target: T4, ERG (Homo sapiens, UniProt P11308 1-479); details: protein: recombinant; tags: N-terminal GST; dsDNA, one strand shown
# T4 sequence: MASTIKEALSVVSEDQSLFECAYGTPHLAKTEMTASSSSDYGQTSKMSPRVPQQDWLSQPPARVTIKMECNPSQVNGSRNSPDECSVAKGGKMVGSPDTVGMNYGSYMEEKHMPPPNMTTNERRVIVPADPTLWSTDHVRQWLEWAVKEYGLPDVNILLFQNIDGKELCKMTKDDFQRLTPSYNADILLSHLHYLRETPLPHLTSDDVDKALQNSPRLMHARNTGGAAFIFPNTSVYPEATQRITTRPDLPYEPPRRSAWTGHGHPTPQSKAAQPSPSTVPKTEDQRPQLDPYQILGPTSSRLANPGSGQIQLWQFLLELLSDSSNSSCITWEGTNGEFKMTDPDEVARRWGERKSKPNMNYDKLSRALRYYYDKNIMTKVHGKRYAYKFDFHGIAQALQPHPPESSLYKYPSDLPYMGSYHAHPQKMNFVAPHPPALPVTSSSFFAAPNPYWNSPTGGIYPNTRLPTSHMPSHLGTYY
# Procedure, shortened: as §1
# ELF1 = ELF1 (Homo sapiens, UniProt P32519 1-619); details: protein: recombinant; tags: N-terminal GST; dsDNA, one strand shown
# Sequence of ELF1 (P32519 whole entry): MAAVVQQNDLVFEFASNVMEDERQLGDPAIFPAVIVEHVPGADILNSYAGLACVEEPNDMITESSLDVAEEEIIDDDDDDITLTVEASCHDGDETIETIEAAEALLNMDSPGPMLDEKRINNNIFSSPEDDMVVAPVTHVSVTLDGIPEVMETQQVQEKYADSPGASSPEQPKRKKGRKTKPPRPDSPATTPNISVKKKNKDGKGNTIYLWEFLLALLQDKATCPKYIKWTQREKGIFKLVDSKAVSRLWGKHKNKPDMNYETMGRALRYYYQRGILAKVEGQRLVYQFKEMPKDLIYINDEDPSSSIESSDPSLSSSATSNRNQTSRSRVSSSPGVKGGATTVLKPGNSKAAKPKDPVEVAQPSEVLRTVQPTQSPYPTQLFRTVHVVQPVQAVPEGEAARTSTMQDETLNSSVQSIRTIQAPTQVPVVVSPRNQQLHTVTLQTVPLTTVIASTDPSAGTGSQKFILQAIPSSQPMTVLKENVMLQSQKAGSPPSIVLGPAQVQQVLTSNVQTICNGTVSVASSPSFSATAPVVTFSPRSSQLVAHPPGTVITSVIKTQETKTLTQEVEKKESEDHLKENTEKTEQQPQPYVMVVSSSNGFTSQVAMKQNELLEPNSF
# Procedure, shortened: as §1
# EHF = target: T5, EHF (Homo sapiens, UniProt Q9NZC4 1-300); details: protein: recombinant; tags: N-terminal GST; dsDNA, one strand shown
# T5 sequence: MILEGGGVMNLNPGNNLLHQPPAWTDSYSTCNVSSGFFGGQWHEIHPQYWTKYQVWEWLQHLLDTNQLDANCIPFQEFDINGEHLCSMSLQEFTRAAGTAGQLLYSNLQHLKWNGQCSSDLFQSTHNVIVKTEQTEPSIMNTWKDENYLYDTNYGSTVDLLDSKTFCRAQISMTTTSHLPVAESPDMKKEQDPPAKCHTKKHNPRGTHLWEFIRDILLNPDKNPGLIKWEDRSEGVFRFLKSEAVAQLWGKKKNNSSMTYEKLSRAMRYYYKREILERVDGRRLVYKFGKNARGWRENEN
# Procedure, shortened: as §1
# SPI1 = SPI1 (Homo sapiens, UniProt P17947 1-270); details: protein: recombinant; tags: N-terminal GST; dsDNA, one strand shown
# Procedure, shortened: as §1
# SPIB = SPIB (Homo sapiens, UniProt Q01892 1-262); details: protein: recombinant; tags: N-terminal GST; dsDNA, one strand shown
# Sequence of SPIB (Q01892 whole entry): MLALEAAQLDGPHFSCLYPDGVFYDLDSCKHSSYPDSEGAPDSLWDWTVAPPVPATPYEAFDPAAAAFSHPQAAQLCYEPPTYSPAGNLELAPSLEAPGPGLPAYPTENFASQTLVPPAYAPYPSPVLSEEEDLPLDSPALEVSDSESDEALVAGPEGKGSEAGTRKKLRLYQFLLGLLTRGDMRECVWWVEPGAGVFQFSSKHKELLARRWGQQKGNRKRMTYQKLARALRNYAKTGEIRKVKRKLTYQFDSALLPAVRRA
# Procedure, shortened: as §1
# ELK3 = target: T6, ELK3 (Homo sapiens, UniProt P41970 1-407); details: protein: recombinant; tags: N-terminal GST; dsDNA, one strand shown
# T6 sequence: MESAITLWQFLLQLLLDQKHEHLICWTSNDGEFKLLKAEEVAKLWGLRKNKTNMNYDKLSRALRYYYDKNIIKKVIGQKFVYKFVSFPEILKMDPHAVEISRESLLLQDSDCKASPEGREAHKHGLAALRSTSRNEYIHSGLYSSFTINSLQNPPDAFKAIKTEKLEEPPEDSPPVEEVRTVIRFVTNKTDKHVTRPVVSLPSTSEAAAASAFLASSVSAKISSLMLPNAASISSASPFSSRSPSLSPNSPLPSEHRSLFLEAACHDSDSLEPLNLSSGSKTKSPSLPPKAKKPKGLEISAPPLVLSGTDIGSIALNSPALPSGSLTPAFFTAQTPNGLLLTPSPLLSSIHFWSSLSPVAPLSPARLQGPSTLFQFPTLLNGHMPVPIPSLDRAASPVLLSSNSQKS
# Procedure, shortened: as §1
# FEV = target: T7, FEV (Homo sapiens, UniProt Q99581 1-238); details: protein: recombinant; tags: N-terminal GST; dsDNA, one strand shown
# T7 sequence: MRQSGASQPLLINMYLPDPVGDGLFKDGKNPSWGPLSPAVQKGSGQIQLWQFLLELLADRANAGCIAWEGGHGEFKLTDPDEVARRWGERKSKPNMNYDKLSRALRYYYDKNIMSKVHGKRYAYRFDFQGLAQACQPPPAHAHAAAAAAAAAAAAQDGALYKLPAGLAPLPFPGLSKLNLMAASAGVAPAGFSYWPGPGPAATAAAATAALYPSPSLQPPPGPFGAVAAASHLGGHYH
# Procedure, shortened: as §1
# ETV5 = ETV5 (Homo sapiens, UniProt P41161 1-510); details: protein: recombinant; tags: N-terminal GST; dsDNA, one strand shown
# Sequence of ETV5 (P41161 whole entry): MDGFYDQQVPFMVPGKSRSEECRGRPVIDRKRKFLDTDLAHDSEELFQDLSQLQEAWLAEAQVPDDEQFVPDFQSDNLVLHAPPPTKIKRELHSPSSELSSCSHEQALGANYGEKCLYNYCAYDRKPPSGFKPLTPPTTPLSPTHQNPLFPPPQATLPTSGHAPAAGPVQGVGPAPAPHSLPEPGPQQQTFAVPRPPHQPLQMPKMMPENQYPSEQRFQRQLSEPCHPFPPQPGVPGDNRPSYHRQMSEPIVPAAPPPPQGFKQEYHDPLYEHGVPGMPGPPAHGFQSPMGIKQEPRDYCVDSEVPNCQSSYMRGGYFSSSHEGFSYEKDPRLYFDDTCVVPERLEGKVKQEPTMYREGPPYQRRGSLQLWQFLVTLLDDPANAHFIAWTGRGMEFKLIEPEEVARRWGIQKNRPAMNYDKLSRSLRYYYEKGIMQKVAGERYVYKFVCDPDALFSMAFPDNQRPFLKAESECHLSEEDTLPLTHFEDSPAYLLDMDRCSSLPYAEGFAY
# Procedure, shortened: as §1
# HSF1 = HSF1 (Homo sapiens, UniProt Q00613 1-529); details: protein: recombinant; tags: N-terminal GST; chain copies: 3; dsDNA, one strand shown
# Sequence of HSF1 (Q00613 whole entry): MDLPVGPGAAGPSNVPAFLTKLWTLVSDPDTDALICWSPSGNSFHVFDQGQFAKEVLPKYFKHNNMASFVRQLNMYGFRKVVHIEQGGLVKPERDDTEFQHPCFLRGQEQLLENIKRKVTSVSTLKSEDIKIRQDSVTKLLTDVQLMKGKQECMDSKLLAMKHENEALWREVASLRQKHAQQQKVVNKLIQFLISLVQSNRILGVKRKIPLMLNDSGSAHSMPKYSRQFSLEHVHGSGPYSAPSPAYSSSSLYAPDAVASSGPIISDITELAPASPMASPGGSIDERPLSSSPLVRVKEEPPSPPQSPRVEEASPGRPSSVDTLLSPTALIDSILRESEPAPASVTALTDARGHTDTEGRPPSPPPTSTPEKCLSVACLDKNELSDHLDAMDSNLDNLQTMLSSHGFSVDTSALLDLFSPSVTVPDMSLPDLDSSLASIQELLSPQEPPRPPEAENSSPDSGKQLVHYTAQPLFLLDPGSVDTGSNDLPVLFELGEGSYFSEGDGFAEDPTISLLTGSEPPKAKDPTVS
# Procedure, shortened: as §1
# SPIC = target: T8, SPIC (Homo sapiens, UniProt Q8N5J4 1-248); details: protein: recombinant; tags: N-terminal GST; dsDNA, one strand shown
# T8 sequence: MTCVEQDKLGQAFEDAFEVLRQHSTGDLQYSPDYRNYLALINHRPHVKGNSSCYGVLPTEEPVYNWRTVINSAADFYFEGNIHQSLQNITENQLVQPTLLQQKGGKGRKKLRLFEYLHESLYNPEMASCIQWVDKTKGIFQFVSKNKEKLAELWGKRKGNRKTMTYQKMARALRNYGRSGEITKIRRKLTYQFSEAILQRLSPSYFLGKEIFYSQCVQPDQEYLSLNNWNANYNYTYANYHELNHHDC
# Procedure, shortened: as §1
# ELF4 = ELF4 (Homo sapiens, UniProt Q99607 1-663); details: protein: recombinant; tags: N-terminal GST; dsDNA, one strand shown
# Sequence of ELF4 (Q99607 whole entry): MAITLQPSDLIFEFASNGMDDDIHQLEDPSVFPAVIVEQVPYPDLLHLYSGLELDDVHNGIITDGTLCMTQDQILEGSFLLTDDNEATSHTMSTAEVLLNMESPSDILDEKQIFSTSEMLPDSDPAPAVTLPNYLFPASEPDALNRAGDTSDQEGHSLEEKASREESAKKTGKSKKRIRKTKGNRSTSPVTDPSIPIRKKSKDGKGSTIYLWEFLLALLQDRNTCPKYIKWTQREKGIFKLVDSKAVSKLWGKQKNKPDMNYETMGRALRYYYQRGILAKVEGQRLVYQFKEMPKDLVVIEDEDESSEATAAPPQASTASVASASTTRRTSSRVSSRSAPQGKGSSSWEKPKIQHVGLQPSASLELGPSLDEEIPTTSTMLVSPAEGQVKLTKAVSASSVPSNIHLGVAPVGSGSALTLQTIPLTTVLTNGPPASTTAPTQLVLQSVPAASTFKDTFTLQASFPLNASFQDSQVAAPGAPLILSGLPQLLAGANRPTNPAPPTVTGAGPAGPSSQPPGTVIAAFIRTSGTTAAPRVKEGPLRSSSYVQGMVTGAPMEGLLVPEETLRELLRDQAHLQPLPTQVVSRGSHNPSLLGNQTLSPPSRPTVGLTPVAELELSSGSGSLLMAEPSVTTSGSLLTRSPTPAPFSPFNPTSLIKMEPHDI
# Procedure, shortened: as §1
# ELK4 = target: T9, ELK4 (Homo sapiens, UniProt P28324-2 1-405); details: protein: recombinant; tags: N-terminal GST; dsDNA, one strand shown
# T9 sequence: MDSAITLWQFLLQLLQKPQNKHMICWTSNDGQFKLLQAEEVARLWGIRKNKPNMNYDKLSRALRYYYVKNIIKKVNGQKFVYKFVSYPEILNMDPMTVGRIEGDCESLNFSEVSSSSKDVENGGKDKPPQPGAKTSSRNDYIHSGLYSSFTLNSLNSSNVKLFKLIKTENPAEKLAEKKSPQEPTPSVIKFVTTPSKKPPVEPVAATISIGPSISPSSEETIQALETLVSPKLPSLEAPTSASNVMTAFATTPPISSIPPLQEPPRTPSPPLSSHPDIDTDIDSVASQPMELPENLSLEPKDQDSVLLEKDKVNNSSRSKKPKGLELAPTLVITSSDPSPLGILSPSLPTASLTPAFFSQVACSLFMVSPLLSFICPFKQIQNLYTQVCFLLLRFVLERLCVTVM
# Procedure, shortened: as §1
# ETV2 = target: T10, ETV2 (Homo sapiens, UniProt O00321 1-342); details: protein: recombinant; tags: N-terminal GST; dsDNA, one strand shown
# T10 sequence: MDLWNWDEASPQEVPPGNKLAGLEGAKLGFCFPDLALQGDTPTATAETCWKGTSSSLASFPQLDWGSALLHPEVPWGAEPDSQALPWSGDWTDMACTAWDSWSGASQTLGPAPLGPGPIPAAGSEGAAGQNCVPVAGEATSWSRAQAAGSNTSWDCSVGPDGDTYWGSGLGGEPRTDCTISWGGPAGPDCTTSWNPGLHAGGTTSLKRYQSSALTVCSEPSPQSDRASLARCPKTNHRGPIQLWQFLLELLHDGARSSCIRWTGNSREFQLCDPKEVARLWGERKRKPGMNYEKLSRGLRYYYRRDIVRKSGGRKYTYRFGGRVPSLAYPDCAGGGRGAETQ
# Procedure, shortened: as §1
# ELF3 = target: T11, ELF3 (Homo sapiens, UniProt P78545 1-371); details: protein: recombinant; tags: N-terminal GST; dsDNA, one strand shown
# T11 sequence: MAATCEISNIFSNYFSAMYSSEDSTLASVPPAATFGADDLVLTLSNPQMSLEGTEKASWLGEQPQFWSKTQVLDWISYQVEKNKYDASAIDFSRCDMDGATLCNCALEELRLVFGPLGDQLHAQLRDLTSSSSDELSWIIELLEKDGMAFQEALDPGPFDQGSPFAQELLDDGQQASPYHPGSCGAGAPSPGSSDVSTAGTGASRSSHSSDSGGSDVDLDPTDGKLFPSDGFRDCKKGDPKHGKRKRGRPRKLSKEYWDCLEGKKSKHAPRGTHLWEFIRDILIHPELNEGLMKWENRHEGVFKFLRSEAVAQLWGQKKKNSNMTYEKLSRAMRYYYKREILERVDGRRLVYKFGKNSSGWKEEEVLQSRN
# Procedure, shortened: as §1
# CRX = CRX (Homo sapiens, UniProt O43186 1-299); details: protein: recombinant; tags: N-terminal GST; dsDNA, one strand shown
# Sequence of CRX (O43186 whole entry): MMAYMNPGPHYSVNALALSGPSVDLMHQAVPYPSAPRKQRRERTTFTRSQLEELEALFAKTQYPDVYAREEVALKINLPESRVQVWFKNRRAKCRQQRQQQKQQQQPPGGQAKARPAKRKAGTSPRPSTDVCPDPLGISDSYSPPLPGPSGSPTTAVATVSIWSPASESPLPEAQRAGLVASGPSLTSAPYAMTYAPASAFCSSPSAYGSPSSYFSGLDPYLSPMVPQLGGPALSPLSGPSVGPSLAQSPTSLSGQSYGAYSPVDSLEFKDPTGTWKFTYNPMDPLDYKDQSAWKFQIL
# Procedure, shortened: as §1
# ETV1 = ETV1 (Homo sapiens, UniProt P50549 1-477); details: protein: recombinant; tags: N-terminal GST; dsDNA, one strand shown
# Sequence of ETV1 (P50549 whole entry): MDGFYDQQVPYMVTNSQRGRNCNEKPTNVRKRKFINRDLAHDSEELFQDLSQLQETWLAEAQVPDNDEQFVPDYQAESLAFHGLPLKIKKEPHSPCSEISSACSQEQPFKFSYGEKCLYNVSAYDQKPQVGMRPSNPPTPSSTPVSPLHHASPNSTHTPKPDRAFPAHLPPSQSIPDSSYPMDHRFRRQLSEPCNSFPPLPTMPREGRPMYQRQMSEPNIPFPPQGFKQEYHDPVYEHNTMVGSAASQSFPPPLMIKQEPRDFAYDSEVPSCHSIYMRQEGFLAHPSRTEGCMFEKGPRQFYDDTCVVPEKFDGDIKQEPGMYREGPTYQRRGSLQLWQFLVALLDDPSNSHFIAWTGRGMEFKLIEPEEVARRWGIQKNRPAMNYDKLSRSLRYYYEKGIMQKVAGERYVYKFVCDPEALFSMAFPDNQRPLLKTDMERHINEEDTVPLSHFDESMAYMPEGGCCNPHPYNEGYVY
# Procedure, shortened: as §1
sequence,measurement,setting,value
TCTTAA,binding signal,FLI1,"1.18 fold enrichment (6-mer frequency, TF over GST control)"
same,binding signal,ELK1,"1.13 fold enrichment (6-mer frequency, TF over GST control)"
same,binding signal,GABPA,"1.16 fold enrichment (6-mer frequency, TF over GST control)"
same,binding signal,ERG,"1.21 fold enrichment (6-mer frequency, TF over GST control)"
same,binding signal,ELF1,"1.23 fold enrichment (6-mer frequency, TF over GST control)"
same,binding signal,EHF,"1.09 fold enrichment (6-mer frequency, TF over GST control)"
same,binding signal,SPI1,"1.23 fold enrichment (6-mer frequency, TF over GST control)"
same,binding signal,SPIB,"1.23 fold enrichment (6-mer frequency, TF over GST control)"
same,binding signal,ELK3,"1.23 fold enrichment (6-mer frequency, TF over GST control)"
same,binding signal,FEV,"1.24 fold enrichment (6-mer frequency, TF over GST control)"
same,binding signal,ETV5,"1.2 fold enrichment (6-mer frequency, TF over GST control)"
same,binding signal,HSF1,"1.88 fold enrichment (6-mer frequency, TF over GST control)"
same,binding signal,SPIC,"1.2 fold enrichment (6-mer frequency, TF over GST control)"
same,binding signal,ELF4,"1.19 fold enrichment (6-mer frequency, TF over GST control)"
same,binding signal,ELK4,"1.18 fold enrichment (6-mer frequency, TF over GST control)"
same,binding signal,ETV2,"1.25 fold enrichment (6-mer frequency, TF over GST control)"
same,binding signal,ELF3,"1.24 fold enrichment (6-mer frequency, TF over GST control)"
same,binding signal,CRX,"2.69 fold enrichment (6-mer frequency, TF over GST control)"
same,binding signal,ETV1,"1.12 fold enrichment (6-mer frequency, TF over GST control)"
